This is an account of results in PubChem BioAssay AID434982 (The Scripps Research Institute Molecular Screening Center, 2010).

Structures are written as SMILES. About 60 (0.4%) of roughly 15,000 compounds were called active. Cut-off read from the data, not from the text of the source: active = activation above about 2.2%; inactive = the rest. Shown is part of a subset that was picked to be rich in actives.

The assay in a line: activates NOTCH signaling in reporter cells (AID 434982). The conditions noted are these: NOTCH signaling luciferase reporter cells, luminescence; at 2.5 µM; hits give high values. (A reporter such as luciferase makes a cellular process visible.)
Regarding `O=C(O)C#Cc1cccc2ccccc12`, the activation was -0.45% (inactive).
Take `Cc1c(NC(=S)Nc2ccccc2)c(=O)n(-c2ccccc2)n1C`: the activation was -0.19% (inactive).
In the case of `CCOC(=O)CCC(=O)OC(C(=O)c1ccccc1)c1ccccc1` (stereo not given), the activation is -0.16% (inactive).
Regarding `Cc1noc(C)c1S(=O)(=O)NCc1cc(F)cc2c1OCOC2`, the activation is -0.53% (inactive).
`COC(=O)c1ccc2snnc2c1`: the activation is -0.29% (inactive).
Take `COc1ccc(NC(=S)Nc2ccc(F)cc2F)c([N+](=O)[O-])c1`: the activation is -0.83% (inactive).
To `O=C(Nc1cccnc1Oc1ncnc2cc(Cl)ccc12)c1ccc(F)cc1` belongs -5.46% (inactive); to `CSc1ccc(Br)cc1`, 0.1% (inactive); to `O=S(=O)(Oc1ccc(Cl)c(Cl)c1)c1c(Cl)sc(Cl)c1Br`, -0.59% (inactive).
Regarding `COc1cccc(NC(=S)NNC(=S)NC2CC3CCC2C3)c1` (stereo not given), the activation is -0.54% (inactive).
Regarding `Cc1cc(C)nc(NC(=S)c2ccc(NC(=O)/C=C/C(=O)O)cc2)n1`, the activation is -0.56% (inactive).
To `CSC(=CC(=O)c1cccs1)SC` belongs -0.45% (inactive); to `O=C(O)c1ccccc1N/C=C/[N+](=O)[O-]`, -0.62% (inactive); to `Cc1nnsc1C(=O)NN(C)c1ccc([N+](=O)[O-])cn1`, -0.31% (inactive).
The same measure for `Oc1ccccc1C=Nc1ccc(F)cc1`: -0.14% (inactive); for `O=C(/C(=N\N=C\c1ccc2c(c1)OCO2)c1ccccc1)c1ccccc1`: -0.24% (inactive).
In the case of `N/C(Cc1cccs1)=N\OC(=O)c1ccccc1`, the activation was -0.76% (inactive).
As for `O=C(Sc1ccccc1)c1ccc(C(F)(F)F)cc1`, the activation was -0.46% (inactive).
`O=C(O)CC1(CC(=O)Nc2ccccc2-n2cccn2)CCCCC1`: the activation is -0.3% (inactive).
Regarding `NC(=S)N/N=C\Cc1nnnn1-c1ccc(Cl)cc1`, the activation is 0.16% (inactive).
On to `COc1ccc2cc(/C(C)=N/OC(=O)Nc3ccccc3)ccc2c1`, for which the activation is 0.13% (inactive).
For `CCOC(=O)C(=CNc1cc(C(F)(F)F)ccc1NCc1ccccc1)C(=O)OCC`, the activation is -0.25% (inactive).
The same measure for `CC(=O)N1C=CC(c2c[nH]c3ccccc23)C=C1`: -0.43% (inactive).
Consider `CCOC(=O)c1c(C)nn(-c2ncccc2NC(=O)Nc2cccc(Cl)c2Cl)c1C`, for which the activation is -0.32% (inactive).
The same measure for `O=C(Nc1ccccc1)N1CCN(c2ncnc3sccc23)CC1`: -0.57% (inactive); for `CCOC(=O)c1sc(SCCS(=O)(=O)c2ccc(Cl)cc2)c(C#N)c1-c1ccccc1`: -0.58% (inactive).
On to `COC(=O)c1cc(OC)c(OC)cc1NC(=O)CSc1ccc(Cl)cc1`, for which the activation is -0.78% (inactive).
For the compound `CCOC(=O)C(=CNc1ccc2n[nH]nc2c1)C(=O)OCC`, the activation was -0.78% (inactive).
For the compound `NNC(=O)c1cc(OCC(F)(F)F)nc(OCC(F)(F)F)c1`, the activation was -0.48% (inactive).
On to `COC(=O)c1sc(SC)c(-c2ccn[nH]2)c1C`, for which the activation was 0.4% (inactive).
In the case of `O=[N+]([O-])c1ccc(CSc2nnc(-c3ccncc3)o2)cc1`, the activation is 0.14% (inactive).
With `N#Cc1nccnc1N1CCN(C(=O)c2ccccc2)CC1`, the activation is -0.2% (inactive).
Take `O=C(O)c1ncoc1-c1cccc(Cl)c1`: the activation was -0.29% (inactive).
Consider `COC(=O)C(C#N)c1ccc(C(F)(F)F)cc1[N+](=O)[O-]` (stereo not given), for which the activation is -0.67% (inactive).
To `N#Cc1c(-c2cccs2)cc(-c2cccs2)nc1N` belongs -0.55% (inactive); to `COC(=O)c1ccc(S(=O)(=O)NNC(=O)c2cn3cc(C(F)(F)F)cc(Cl)c3n2)n1C`, 3.18% (active).
As to `O=C(O)C1CC2CC1CCC2O` (stereo not given), the activation is -0.37% (inactive).
Take `O=C(O)/C=C/C(=O)Nc1ccc(NC(=O)c2ccccc2O)cc1`: the activation is 0.22% (inactive).
For `CN(NS(=O)(=O)c1ccc(C(F)(F)F)cc1)c1cnn(C)c(=O)c1Cl`, the activation was -0.2% (inactive).
As to `COC(=O)c1scc(S(=O)(=O)Cc2ccco2)c1N/N=C(\C#N)S(=O)(=O)C(C)C`, the activation was 0.15% (inactive).
To `O=C(NC(=O)C1CCN(c2ncccc2[N+](=O)[O-])CC1)Nc1ccc(Cl)cc1` belongs 0.44% (inactive).
Turning to `CCSC(=O)NCc1ccccc1`, the activation was -0.05% (inactive).
Consider `Cn1cnc([N+](=O)[O-])c1N1CCN(C(c2ccccc2)c2ccccc2)CC1`, for which the activation was -0.25% (inactive).
Turning to `COC(=O)c1c(C(=O)OC)c2n(c1C)CCS2`, the activation was 3.54% (active).
To `Cn1cc(Br)c(-c2cccc(NC(=O)c3ccccc3Cl)c2)n1` belongs -0.38% (inactive).
For `O=C1c2cc(S(=O)(=O)Oc3ccccc3)ccc2-c2ccc(S(=O)(=O)Oc3ccccc3)cc21`, the activation is -1.18% (inactive).
Regarding `Cc1ccc(CSC(=N)N)cc1`, the activation was 0.1% (inactive).
Turning to `O=C(Nc1ccccc1N1CCOCC1)NC1CCN(C(=O)OCc2ccccc2)CC1`, the activation was -0.87% (inactive).
Consider `c1ccc(C2=NCCN=C2c2ccccc2)cc1`, for which the activation was 0.16% (inactive).
For the compound `O=C(CN1CCOCC1)NNC(=O)c1cccs1`, the activation is -0.03% (inactive).
To `Cc1ccc(/C=c2\sc3nc4ccccc4n3c2=O)o1` belongs -0.36% (inactive).
As for `O=S(=O)(CCSc1ccccc1NS(=O)(=O)c1cccs1)c1ccc(Cl)cc1`, the activation was -0.38% (inactive).
Take `COCCCN/C(SCc1c(F)cccc1Cl)=C(\C#N)C(N)=O`: the activation was 0.49% (inactive).
Regarding `CN(n1cnc2ccccc2c1=O)S(=O)(=O)c1cc(Cl)sc1Cl`, the activation was -0.39% (inactive).
As to `CCCCCCCN=C(C)c1ccccc1O`, the activation is -0.3% (inactive).
As for `CCCCc1ccc(-n2c(-c3ccc(F)cc3)coc2=O)cc1`, the activation was -0.29% (inactive).
The same measure for `CC(=O)/C(=C\N(C)C)c1ncccc1[N+](=O)[O-]`: 0% (inactive); for `Nc1nc(C23CC4CC(CC(C4)C2)C3)cs1`: -0.6% (inactive); for `CCOC(=O)CC(=O)CSc1nnc(N)s1`: 0% (inactive).
Take `CNC(=S)NNC(=O)CSc1cccs1`: the activation was 1.08% (inactive).
For `N/C(=N\OCc1noc(-c2ccsc2)n1)c1ccc(C(F)(F)F)cc1`, the activation is -0.33% (inactive).
To `Cc1ccc(SCC(=O)Nc2ccc(F)cc2F)cc1` belongs 0.31% (inactive); to `CCOC(=O)C(O)(NC(=O)Nc1ccccc1)C(F)(F)F` (stereo not given), -0.73% (inactive).
Consider `CC(C)(C)NC(=O)NCC(c1ccc[nH]1)C(F)(F)F` (stereo not given), for which the activation is -0.29% (inactive).
On to `N#C/C=C/c1ccc(C(F)(F)F)cc1[N+](=O)[O-]`, for which the activation was -0.41% (inactive).
In the case of `Cn1cnc(S(=O)(=O)Nc2ccc3[nH]ccc3c2)c1`, the activation was -0.46% (inactive).
For the compound `Cc1cc(C(=O)NCCNS(=O)(=O)c2ccc(Cl)cc2)c(C)o1`, the activation is -0.14% (inactive).
In the case of `CC1=NOC(=O)/C1=C\c1ccccc1`, the activation was -0.92% (inactive).
On to `O=C(O)CC(CC(=O)Nc1cc(C(F)(F)F)ccc1N1CCOCC1)c1ccccc1` (stereo not given), for which the activation is -0.05% (inactive).
For `O=C(Nc1ccccc1C(=O)NC1CCSC1)c1cccc(Cl)c1` (stereo not given), the activation was -0.57% (inactive).
For the compound `N#C/C(=C\C=C\c1ccccc1)c1nc2ccccc2[nH]1`, the activation was -5.39% (inactive).
As for `Cc1onc(-c2ccccc2Cl)c1NC(=O)N1c2ccc(F)cc2CCC1C` (stereo not given), the activation was -0.44% (inactive).
To `COc1ccc(C(=O)NNC(=O)c2c(OC)cc(C(F)(F)F)cc2C(F)(F)F)cc1` belongs 0.11% (inactive); to `CC(=O)Nc1ccc(S(=O)(=O)NNc2c(Cl)cncc2Cl)cc1Cl`, -0.55% (inactive); to `CCOC(=O)/C(C#N)=C/NNc1c(C)csc1C(=O)OC`, 0.05% (inactive).
As to `O=c1o[nH]c(-c2ccccc2)c1N=Nc1c(F)cccc1Cl`, the activation was 0.09% (inactive).
In the case of `COc1cccc(/C=C2\SC(=S)C(N)C2=O)c1OC` (stereo not given), the activation is 0.34% (inactive).
To `O=C1C(Nc2ccccc2)=CC(c2ccc([N+](=O)[O-])cc2)N1c1ccccc1` (stereo not given) belongs -0.41% (inactive); to `CC(N)=NCCc1ccncc1`, -0.78% (inactive); to `N#CC(C#N)=Cc1cccn1-c1ccc(C(F)(F)F)cc1`, -0.29% (inactive).
To `CC(C)(C)c1csc(Sc2ccc([N+](=O)[O-])cc2[N+](=O)[O-])n1` belongs -0.69% (inactive); to `NC(=O)C1CCN(CC(O)COc2ccc(Cl)c(Cl)c2)CC1` (stereo not given), -0.63% (inactive).
In the case of `Cc1cccc(Cl)c1NC(=S)NCCNC(=O)OC(C)(C)C`, the activation is -0.1% (inactive).
Turning to `O=c1[nH]c2ccccc2c(=O)n1CCSc1ccc(Cl)cc1`, the activation was -0.73% (inactive).
Take `CSc1sc(C(=O)Nc2cccc(Cl)c2)c(-c2cccs2)c1C#N`: the activation was -0.76% (inactive).
Turning to `O=C1C=C(c2ccccc2)CN(C2CCCCC2)C1=O`, the activation is -1.07% (inactive).
As for `O=C(N/N=C/c1cccs1)C(=O)Nc1ccc(Cl)c(Cl)c1`, the activation was -0.5% (inactive).
Regarding `Cc1ccc(Oc2c(C)[nH]c(=S)[nH]c2=O)cc1`, the activation is -0.61% (inactive).
For the compound `Cc1nc2ccccn2c1C(=O)N/N=C/c1cn(-c2ccccc2)nc1-c1cccs1`, the activation was -0.2% (inactive).
The same measure for `CC(=O)N1c2ccccc2C=Cc2ccccc21`: -5.39% (inactive).
For the compound `CSc1cccc(NC(=O)C(=O)NCCc2ccccn2)c1`, the activation is -1.05% (inactive).
To `N#Cc1c(-c2ccccc2)c(-c2ccccc2)n[nH]c1=O` belongs -0.27% (inactive); to `O=C(CN1C(=O)/C(=C/c2ccccc2Cl)N=C1c1ccccc1)c1ccccc1`, -0.14% (inactive); to `O=C(c1ccc(C#Cc2ccccc2)o1)N1CCCCC1`, -0.2% (inactive).
In the case of `Cc1ccc(S(=O)(=O)NNC(=O)CCc2nc(-c3ccc(Cl)cc3)no2)cc1`, the activation is 0.6% (inactive).
The same measure for `CC(=O)Nc1ccc(NC(=O)c2cc(C)ccc2[N+](=O)[O-])c(C)c1`: -0.09% (inactive); for `COc1cc(C=C(C#N)C#N)cc(OC(C)=O)c1OC(C)=O`: -0.27% (inactive); for `COc1cc(NC(=O)c2ncc(C(F)(F)F)cc2Cl)c(C(=O)O)cc1OC`: -0.4% (inactive).
In the case of `N#Cc1ccc(Oc2ccc(Cl)cc2)c([N+](=O)[O-])c1`, the activation was -0.29% (inactive).
In the case of `CSc1nnc(-c2ccc(C(F)(F)F)cn2)o1`, the activation is 0.03% (inactive).
Turning to `Cc1ncn2cc(-c3ccc(Cl)cc3Cl)[nH]c(=O)c12`, the activation was -0.34% (inactive).
To `CCOC(=O)CCSc1cc(-n2cccc2)c(Cl)cc1[N+](=O)[O-]` belongs -0.25% (inactive).
For the compound `S=C1NCN(CCCn2ccnc2)CN1`, the activation is 0.16% (inactive).
To `Cn1c(S(=O)(=O)O)nc2ccccc21` belongs -0.35% (inactive); to `COc1ccc(CCNC(=O)c2ccccc2-c2ccccc2C(=O)O)cc1OC`, -0.75% (inactive).
